In the assay the target is Estrogen receptor beta (Homo sapiens) (UniProt Q92731). Nature of the assay: ERbeta ligand binders by competition, primary screen, cell-based, Cos7 ERbeta-GFP, flow cytometry (AID 1210).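 Note: 0% = DMSO vehicle wells and 100% = complete loss of labeled estradiol signal.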 Conditions: fluorescent estrogen binding, ligand binding inhibition, at 0.1 µM, stronger effect = higher value. (In flow cytometry, cells or beads pass a laser one at a time.)
Sequence of Estrogen receptor beta (Homo sapiens) (Q92731 whole entry, looked up): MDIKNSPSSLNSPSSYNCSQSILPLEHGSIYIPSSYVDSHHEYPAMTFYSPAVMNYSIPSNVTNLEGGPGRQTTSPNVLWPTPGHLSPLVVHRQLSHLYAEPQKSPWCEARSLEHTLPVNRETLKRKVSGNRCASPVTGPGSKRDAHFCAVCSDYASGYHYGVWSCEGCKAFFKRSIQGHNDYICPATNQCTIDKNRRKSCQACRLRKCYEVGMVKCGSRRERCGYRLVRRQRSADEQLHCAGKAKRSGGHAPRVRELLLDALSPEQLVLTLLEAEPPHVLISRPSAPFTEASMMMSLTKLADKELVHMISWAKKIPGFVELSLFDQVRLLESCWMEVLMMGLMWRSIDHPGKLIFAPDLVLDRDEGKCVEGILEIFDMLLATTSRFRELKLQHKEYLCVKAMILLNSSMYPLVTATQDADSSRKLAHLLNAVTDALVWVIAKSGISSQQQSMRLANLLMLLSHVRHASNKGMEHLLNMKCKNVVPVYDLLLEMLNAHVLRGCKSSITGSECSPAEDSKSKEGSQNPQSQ
The inhibition is how much of the control response was suppressed. Regarding `CCSc1nc2c(cnn2-c2ccc(C)cc2)c(=O)[nH]1`, the inhibition is 29%.

With `O=C(O)C1Nc2c(O)cc(Cl)c([N+](=O)[O-])c2C2C=CCC12` (stereo not drawn), the inhibition came to 18%.

For the compound `Oc1ccc(C=Nc2ccc(N3CCOCC3)cc2)c(O)c1`, the inhibition turned out to be 63%.

`CCN(CC)CCCNC(=O)c1nn(-c2ccccc2OC)c(=O)c2ccccc12` yielded an inhibition of 19%.

`O=C(Nc1ccc2c(c1)nc1n2CCSC1)c1ccco1`: the inhibition was determined as 31%.

As for `CCc1ccc2nc(NC(=O)c3ccc4c(=O)[nH]c(CN5CCOCC5)nc4c3)sc2c1`, the inhibition was 10%.

In the case of `CCOC(=O)C1=C(C)NC(=O)NC1c1ccco1` (stereo not drawn), the inhibition was 15%.

`Cc1ccc(-n2nnnc2SCC(=O)Nc2ccc3c(c2)COC3=O)cc1C` returned an inhibition of 2%.

The compound `CSc1ccc(S(=O)(=O)Nc2cccc(F)c2)cc1` returned an inhibition of 75%.

For the compound `O=c1c2c([nH]c3ccccc13)C(=C1CCCC1)CC2`, the inhibition was 11%.

On to `CC1CCN(S(=O)(=O)c2ccc(NC(=O)Cc3cccs3)cc2)CC1`, for which the inhibition worked out at 33%.

`COc1cccc(-c2nnc(NC(=O)Cc3cccs3)s2)c1` showed an inhibition of 47%.

Take `NC(=O)c1c(NC(=O)c2cc3ccccc3o2)sc2c1CCC2`: the inhibition was determined as 54%.

`CCN(CC)c1ccc2c(c1)oc(=O)c1c(Cl)cc(=O)oc12` came in with an inhibition of 18%.

`COc1ccc(CNC(=O)c2cc(-c3cccs3)on2)cc1` came in with an inhibition of 23%.

Consider `O=C(O)C1OC(Oc2c(-c3ccc(O)c(O)c3)oc3cc(O)cc(O)c3c2=O)C(O)C(O)C1O` (stereo not drawn), for which the inhibition came to 2%.

`COc1ccc(C2CC(c3cccs3)=NN2c2ccc(C=O)cc2)cc1` (stereo not drawn) showed an inhibition of 29%.

In turn, `O=C(CCCn1c(=S)[nH]c2cc3c(cc2c1=O)OCO3)N1CCN(c2ccc(Cl)cc2)CC1` displayed an inhibition of 56%.

Compound `Cc1nnc(Oc2ccccc2F)c2ccccc12` returned an inhibition of 38%.

In turn, `O=C1c2ccccc2C(=O)N1/N=C/c1ccc(O)c(O)c1` registered an inhibition of 54%.

With `COc1cccc(NC(=O)CSc2nc3ccccc3c3nc4ccccc4n23)c1`, the inhibition stood at 18%.

Compound `CC(Oc1ccc(Cl)cc1Cl)C(=O)Nc1ccc2oc(-c3ccncc3)nc2c1` (stereo not drawn) came in with an inhibition of 27%.

`COc1ccc(NC(=O)CN(c2ccccc2)S(=O)(=O)N(C)C)cc1OC` registered an inhibition of 15%.

As for `CCOC(=O)c1c(NC(=O)CSc2nnc(-c3ccccc3)o2)sc(C(C)=O)c1C`, the inhibition was 32%.

The compound `CCOc1cccc2cc(-c3nnc(NCc4ccco4)s3)c(=O)oc12` returned an inhibition of 28%.

With `O=Cc1cn(-c2ccccc2)nc1-c1cc2c(ccc3ccccc32)oc1=O`, the inhibition turned out to be 81%.

`Oc1ccc(-c2cn3c(n2)SCC3)cc1`: the inhibition was 10%.

`COc1ccc2nc3oc(C(=O)N4CCN(c5cccc(C(F)(F)F)c5)CC4)cc3cc2c1` returned an inhibition of 47%.

As to `Cc1ccc2occ(C3NC(C(=O)O)CS3)c(=O)c2c1` (stereo not drawn), the inhibition is 27%.

In the case of `Oc1ccc(N=Cc2ccc(O)c(O)c2)cc1`, the inhibition stood at 20%.

`C=CCn1c(COc2cccc(C)c2)nnc1SCC(=O)NC(=O)NCc1ccco1`: the inhibition is 47%.

Regarding `Cc1cccn2c(=O)c3cc(C(=O)O)n(C)c3nc12`, the inhibition was determined as 11%.

`Cc1ccccc1CSCC(=O)NC(=O)NCc1ccco1` gave an inhibition of 35%.

`COC(=O)c1ccc2c(=O)n(CCCCCC(=O)NCc3ccc4c(c3)OCO4)c(=O)[nH]c2c1` showed an inhibition of 20%.

In turn, `C/C(N)=C(/C#N)C(=O)CSc1nnc(COc2ccccc2Cl)o1` showed an inhibition of 44%.

`CC(C)(C)c1nnc2sc(SC/C(O)=C(\C#N)c3nc4ccccc4[nH]3)nn2c1=O` displayed an inhibition of 15%.

With `CCc1ccc(Nc2cc(C(=O)NCCCN3CCOCC3)c3ccccc3n2)cc1`, the inhibition amounted to 12%.

`CCN(c1ccccc1)S(=O)(=O)c1cc(C(=O)O)ccc1C` had an inhibition of 13%.

Source of the values: PubChem BioAssay AID1210 (NMMLSC, 2008).
